# Reference: PubChem BioAssay AID720591 (Broad Institute, 2013)
# About 60 (5%) of roughly 1,200 compounds were called active. Roughly 1% stayed inconclusive and do not appear here.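 How the source made its calls: active means Decreasing signal and fitted IC50 at most twice the top valid tested dose; inconclusive means Bad fit or a level curve showing 30 to 70% inhibition; inactive means the rest.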 The list is a sample of the results. Results with a measured potency or affinity are listed apart.
# Target: NAD-dependent protein deacylase sirtuin-5, mitochondrial (Homo sapiens) (UniProt Q9NXA8)
# Sequence (Q9NXA8 whole entry, looked up): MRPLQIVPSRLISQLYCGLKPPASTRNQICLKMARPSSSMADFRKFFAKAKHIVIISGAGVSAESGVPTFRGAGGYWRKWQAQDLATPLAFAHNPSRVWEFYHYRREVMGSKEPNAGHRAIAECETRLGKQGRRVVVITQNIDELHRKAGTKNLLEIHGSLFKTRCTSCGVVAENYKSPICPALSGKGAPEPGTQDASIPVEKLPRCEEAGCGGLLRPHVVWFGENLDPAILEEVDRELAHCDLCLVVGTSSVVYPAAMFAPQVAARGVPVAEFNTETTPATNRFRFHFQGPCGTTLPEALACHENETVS
# Assay: SIRT5 desuccinylase inhibitors, dose response, biochemical, fluorescence imaging, cherry-pick, set 5 (AID 720591);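 further: 0% = median of neutral control wells and -100% = median of positive control wells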
# Conditions: Purified SirT5, succinyl-peptide AMC, trypsin-coupled fluorescence; series mostly up to 15 µM; activity change, negative = inhibition: at the top concentration
row,Structure (SMILES),"activity change, negative = inhibition"
1,CCOc1ccccc1NC(=O)CN1c2cccc3cccc(c23)S1(=O)=O,12.7% (inactive)
2,Nn1c(C2CCC2)nc2cc(Cl)ccc2c1=O,-25.2% (inactive)
3,CCC(C)C(CO)NCCCn1cnc2c(SC)ncnc21 (stereo not drawn),4.95% (inactive)
4,Cc1csc(NC(=O)c2cc3ccccc3o2)n1,12.3% (inactive)
5,Cc1nc(NC(=O)c2cc3ccccc3o2)sc1C,7.97% (inactive)
6,Cc1ccc(OCCNC(=O)C2CCCCC2)cc1,7.97% (inactive)
7,Cc1cc(C)c2c(CN3CCOCC3)cc(=O)oc2c1,2.2% (inactive)
8,COc1ccc(CNC(=O)CCn2ccc3cc(S(=O)(=O)N4CCCC4)ccc32)cc1,-22.9% (inactive)
9,COc1ccc(CN(C(=O)c2ccco2)c2ccccc2)cc1,13.5% (inactive)
10,COc1ccc(CN(C(=O)c2ccco2)c2ccc(C)cc2)cc1OC,-33.2% (inactive)
11,CN1C(=O)[C@H]2[C@@H](C3CC3)N3C(=O)CN(CCO)C(=O)[C@@]3(Cc3ccccc3)[C@H]2C1=O,-16.4% (inactive)
12,CCOc1ccc(-c2noc(CCCC(=O)NC3CCCC3)n2)cc1OC,1.29% (inactive)
13,CCCCCNC(=O)C(c1cc2ccccc2o1)n1c(=O)c(-c2ccccc2)nc2ccccc21 (stereo not drawn),-20.3% (inactive)
14,COc1ccc(CCNC(=O)COC(=O)CCC(=O)c2ccc(F)cc2)cc1OC,16.3% (inactive)
15,CCCCCCNC(=O)c1ccc(Br)o1,2.66% (inactive)
16,COc1cc(C(=O)NCC2(N(C)C)CCCCC2)ccc1OCc1ccccc1,5.49% (inactive)
17,Cn1c(NCCCO)nc2c1c(=O)n(Cc1ccccc1F)c(=O)n2C,5.2% (inactive)
18,CC(=O)c1cc(-c2ccc(F)cc2)n(CCC(=O)NC(C)(C)C)c1C,40.1% (inactive)
19,CCCCNC(=O)C[C@@H]1C[C@@]2(C(=O)OC)CC(C)(C)CC=C2N(Cc2ccco2)C1=O,2.48% (inactive)
20,COC(CNC(=O)CC1C(=O)N(Cc2ccccc2)C(C)c2nc3ccccc3n21)OC (stereo not drawn),16.8% (inactive)
21,Cc1ccc(S(=O)(=O)N2C[C@@H](C)[C@]3(C2)[C@H](O)[C@H](OC(=O)NCc2ccco2)C[C@H]2C(=O)N(c4ccccc4)C(=O)[C@H]23)cc1,-12.3% (inactive)
22,OC[C@@H]1CN(Cc2cccs2)C[C@H](n2cnc3c(Nc4ccccc4)ncnc32)O1,1.28% (inactive)
23,CCc1cc2c(=O)c(-c3nc4ccccc4n3C)coc2c(CN2CCCCC2)c1O,32.2% (inactive)
24,Cc1ccc(NC(=O)c2ccc3c(c2)CCN3S(C)(=O)=O)cc1,11.9% (inactive)
25,Cc1cc(C)cc(N(C(=O)CCC(=O)Nc2cc(C)on2)C(C(=O)NC2CCCC2)c2ccco2)c1 (stereo not drawn),-2.73% (inactive)
26,COc1ccc(CC(=O)NCC2CCCN(Cc3ccc(OC(F)(F)F)cc3)C2)cc1 (stereo not drawn),-23.7% (inactive)
27,CCOC(=O)C(Cc1ccc(NC(C)=O)cc1)N1C(=O)c2ccccc2C1=O (stereo not drawn),-8.71% (inactive)
28,O=C(OCC(=O)N1CCCC1)c1cc(Br)ccc1Cl,-18.6% (inactive)
